Source: ChEMBL document CHEMBL1961873, “Compounds: GSK PKIS; Assays: Nanosyn kinase panel” (2012)

Legend:
[1] = molecular target: Dual specificity protein kinase CLK3 (Homo sapiens) (UniProt P49761); details: at 1 µM;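 note: each value is the mean inhibition of CLK3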
[2] = molecular target: Dual specificity tyrosine-phosphorylation-regulated kinase 1A (Homo sapiens) (UniProt Q13627); details: at 0.1 µM
[3] = molecular target: Dual specificity tyrosine-phosphorylation-regulated kinase 1A (Homo sapiens) (UniProt Q13627); details: at 1 µM
[4] = molecular target: Dual specificity tyrosine-phosphorylation-regulated kinase 1B (Homo sapiens) (UniProt Q9Y463); details: at 0.1 µM
[5] = molecular target: Dual specificity tyrosine-phosphorylation-regulated kinase 1B (Homo sapiens) (UniProt Q9Y463); details: at 1 µM
[6] = molecular target: T1, Dual specificity tyrosine-phosphorylation-regulated kinase 2 (Homo sapiens) (UniProt Q92630); details: at 0.1 µM
T1 sequence (whole entry): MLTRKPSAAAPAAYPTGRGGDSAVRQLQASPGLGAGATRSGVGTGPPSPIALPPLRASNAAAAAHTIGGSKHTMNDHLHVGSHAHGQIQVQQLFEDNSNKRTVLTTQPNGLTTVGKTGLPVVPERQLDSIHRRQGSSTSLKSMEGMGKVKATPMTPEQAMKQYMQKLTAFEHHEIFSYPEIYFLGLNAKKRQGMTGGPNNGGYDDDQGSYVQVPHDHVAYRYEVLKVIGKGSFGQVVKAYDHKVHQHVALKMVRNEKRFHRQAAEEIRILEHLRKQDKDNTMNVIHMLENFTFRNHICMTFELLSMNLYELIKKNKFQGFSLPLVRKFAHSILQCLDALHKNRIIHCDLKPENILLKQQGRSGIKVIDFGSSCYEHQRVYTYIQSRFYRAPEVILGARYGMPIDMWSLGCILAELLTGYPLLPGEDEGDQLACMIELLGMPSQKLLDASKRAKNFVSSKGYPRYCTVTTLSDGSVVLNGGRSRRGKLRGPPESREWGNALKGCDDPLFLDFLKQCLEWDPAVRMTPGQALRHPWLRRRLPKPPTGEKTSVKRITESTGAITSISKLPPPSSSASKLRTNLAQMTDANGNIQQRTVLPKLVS

[7] = molecular target: T1, Dual specificity tyrosine-phosphorylation-regulated kinase 2 (Homo sapiens); details: at 1 µM
[8] = molecular target: Glycogen synthase kinase-3 alpha (Homo sapiens) (UniProt P49840); details: at 0.1 µM
[9] = molecular target: Glycogen synthase kinase-3 alpha (Homo sapiens) (UniProt P49840); details: at 1 µM
[10] = molecular target: Glycogen synthase kinase-3 beta (Homo sapiens) (UniProt P49841); details: at 0.1 µM
[11] = molecular target: Glycogen synthase kinase-3 beta (Homo sapiens) (UniProt P49841); details: at 1 µM
[12] = molecular target: Homeodomain-interacting protein kinase 1 (Homo sapiens) (UniProt Q86Z02); details: at 0.1 µM
[13] = molecular target: Homeodomain-interacting protein kinase 1 (Homo sapiens) (UniProt Q86Z02); details: at 1 µM
[14] = molecular target: T2, Homeodomain-interacting protein kinase 4 (Homo sapiens) (UniProt Q8NE63); details: at 0.1 µM
T2 sequence (whole entry): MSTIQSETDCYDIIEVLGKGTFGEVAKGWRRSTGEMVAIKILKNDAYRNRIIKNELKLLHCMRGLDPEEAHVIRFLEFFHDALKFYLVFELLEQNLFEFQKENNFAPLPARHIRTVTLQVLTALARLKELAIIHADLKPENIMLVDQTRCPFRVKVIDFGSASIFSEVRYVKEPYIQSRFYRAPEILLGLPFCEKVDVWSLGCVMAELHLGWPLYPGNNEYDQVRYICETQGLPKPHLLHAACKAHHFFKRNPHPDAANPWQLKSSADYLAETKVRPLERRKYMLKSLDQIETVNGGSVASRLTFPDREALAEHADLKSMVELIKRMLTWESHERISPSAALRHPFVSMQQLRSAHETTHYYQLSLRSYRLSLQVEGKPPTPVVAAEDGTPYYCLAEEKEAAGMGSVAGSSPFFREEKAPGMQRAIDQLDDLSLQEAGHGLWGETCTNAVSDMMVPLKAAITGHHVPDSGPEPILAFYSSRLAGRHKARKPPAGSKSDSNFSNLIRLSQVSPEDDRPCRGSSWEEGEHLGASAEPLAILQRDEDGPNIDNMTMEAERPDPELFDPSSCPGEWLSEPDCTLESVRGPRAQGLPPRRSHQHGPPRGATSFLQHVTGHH

[15] = molecular target: T2, Homeodomain-interacting protein kinase 4 (Homo sapiens); details: at 1 µM
[16] = molecular target: Mitogen-activated protein kinase 9 (Homo sapiens) (UniProt P45984); details: at 0.1 µM
[17] = molecular target: Mitogen-activated protein kinase 9 (Homo sapiens) (UniProt P45984); details: at 1 µM
[18] = molecular target: Mitogen-activated protein kinase 1 (Homo sapiens) (UniProt P28482); details: at 0.1 µM
[19] = molecular target: Mitogen-activated protein kinase 1 (Homo sapiens) (UniProt P28482); details: at 1 µM
[20] = molecular target: Mitogen-activated protein kinase 3 (Homo sapiens) (UniProt P27361); details: at 0.1 µM;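 note: each value is a mean inhibition figure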
Sequence of Mitogen-activated protein kinase 3 (Homo sapiens) (P27361 whole entry): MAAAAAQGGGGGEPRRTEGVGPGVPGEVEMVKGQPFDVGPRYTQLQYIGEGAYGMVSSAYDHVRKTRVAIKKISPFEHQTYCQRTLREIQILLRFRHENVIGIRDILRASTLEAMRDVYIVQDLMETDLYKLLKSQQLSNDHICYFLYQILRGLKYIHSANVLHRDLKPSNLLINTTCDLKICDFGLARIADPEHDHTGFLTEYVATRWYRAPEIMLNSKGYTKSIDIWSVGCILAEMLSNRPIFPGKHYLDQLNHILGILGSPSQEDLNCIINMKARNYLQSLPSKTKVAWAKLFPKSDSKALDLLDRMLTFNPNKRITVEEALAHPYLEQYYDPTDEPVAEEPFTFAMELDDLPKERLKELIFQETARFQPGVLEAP

Sequence of Glycogen synthase kinase-3 beta (Homo sapiens) (P49841 whole entry, looked up): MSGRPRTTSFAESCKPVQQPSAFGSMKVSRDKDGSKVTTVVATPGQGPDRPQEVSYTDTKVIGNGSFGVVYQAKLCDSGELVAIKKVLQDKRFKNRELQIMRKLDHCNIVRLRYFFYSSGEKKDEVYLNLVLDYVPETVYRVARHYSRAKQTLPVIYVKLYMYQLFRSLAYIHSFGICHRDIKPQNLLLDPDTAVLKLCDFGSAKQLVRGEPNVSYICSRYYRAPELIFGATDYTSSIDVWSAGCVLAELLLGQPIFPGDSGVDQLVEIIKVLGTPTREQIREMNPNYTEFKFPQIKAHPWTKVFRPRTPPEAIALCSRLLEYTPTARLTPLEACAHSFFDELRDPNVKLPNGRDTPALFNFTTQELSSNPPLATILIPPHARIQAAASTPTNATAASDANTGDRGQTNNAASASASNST
Sequence of Dual specificity tyrosine-phosphorylation-regulated kinase 1B (Homo sapiens) (Q9Y463 whole entry, looked up): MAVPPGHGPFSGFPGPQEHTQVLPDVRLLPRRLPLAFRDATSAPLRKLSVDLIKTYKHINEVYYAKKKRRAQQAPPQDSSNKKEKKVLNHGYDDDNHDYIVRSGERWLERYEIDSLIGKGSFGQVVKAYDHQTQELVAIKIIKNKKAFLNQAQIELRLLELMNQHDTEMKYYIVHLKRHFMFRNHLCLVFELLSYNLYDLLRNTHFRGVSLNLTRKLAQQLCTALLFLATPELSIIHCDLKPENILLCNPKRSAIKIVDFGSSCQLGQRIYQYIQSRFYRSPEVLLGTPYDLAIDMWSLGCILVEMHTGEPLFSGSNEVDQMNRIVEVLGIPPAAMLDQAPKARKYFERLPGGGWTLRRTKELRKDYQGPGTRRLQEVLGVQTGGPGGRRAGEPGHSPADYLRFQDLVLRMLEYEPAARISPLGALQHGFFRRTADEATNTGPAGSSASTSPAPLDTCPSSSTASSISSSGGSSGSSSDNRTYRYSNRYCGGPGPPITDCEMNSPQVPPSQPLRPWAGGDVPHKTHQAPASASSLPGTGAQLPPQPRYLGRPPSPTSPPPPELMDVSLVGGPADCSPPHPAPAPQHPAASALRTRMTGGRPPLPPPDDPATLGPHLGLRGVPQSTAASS
Sequence of Mitogen-activated protein kinase 9 (Homo sapiens) (P45984 whole entry, looked up): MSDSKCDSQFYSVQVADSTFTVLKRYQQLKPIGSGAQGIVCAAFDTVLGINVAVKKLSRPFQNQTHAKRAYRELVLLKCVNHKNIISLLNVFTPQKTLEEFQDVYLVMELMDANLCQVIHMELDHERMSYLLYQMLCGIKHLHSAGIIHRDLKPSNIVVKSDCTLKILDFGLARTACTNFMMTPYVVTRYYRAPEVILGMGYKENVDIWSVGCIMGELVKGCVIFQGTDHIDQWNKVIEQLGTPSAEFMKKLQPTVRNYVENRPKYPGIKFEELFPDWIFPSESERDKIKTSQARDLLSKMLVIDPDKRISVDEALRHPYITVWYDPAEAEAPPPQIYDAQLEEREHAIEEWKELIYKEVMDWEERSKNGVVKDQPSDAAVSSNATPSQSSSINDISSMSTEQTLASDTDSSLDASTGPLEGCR
Sequence of Homeodomain-interacting protein kinase 1 (Homo sapiens) (Q86Z02 whole entry, looked up): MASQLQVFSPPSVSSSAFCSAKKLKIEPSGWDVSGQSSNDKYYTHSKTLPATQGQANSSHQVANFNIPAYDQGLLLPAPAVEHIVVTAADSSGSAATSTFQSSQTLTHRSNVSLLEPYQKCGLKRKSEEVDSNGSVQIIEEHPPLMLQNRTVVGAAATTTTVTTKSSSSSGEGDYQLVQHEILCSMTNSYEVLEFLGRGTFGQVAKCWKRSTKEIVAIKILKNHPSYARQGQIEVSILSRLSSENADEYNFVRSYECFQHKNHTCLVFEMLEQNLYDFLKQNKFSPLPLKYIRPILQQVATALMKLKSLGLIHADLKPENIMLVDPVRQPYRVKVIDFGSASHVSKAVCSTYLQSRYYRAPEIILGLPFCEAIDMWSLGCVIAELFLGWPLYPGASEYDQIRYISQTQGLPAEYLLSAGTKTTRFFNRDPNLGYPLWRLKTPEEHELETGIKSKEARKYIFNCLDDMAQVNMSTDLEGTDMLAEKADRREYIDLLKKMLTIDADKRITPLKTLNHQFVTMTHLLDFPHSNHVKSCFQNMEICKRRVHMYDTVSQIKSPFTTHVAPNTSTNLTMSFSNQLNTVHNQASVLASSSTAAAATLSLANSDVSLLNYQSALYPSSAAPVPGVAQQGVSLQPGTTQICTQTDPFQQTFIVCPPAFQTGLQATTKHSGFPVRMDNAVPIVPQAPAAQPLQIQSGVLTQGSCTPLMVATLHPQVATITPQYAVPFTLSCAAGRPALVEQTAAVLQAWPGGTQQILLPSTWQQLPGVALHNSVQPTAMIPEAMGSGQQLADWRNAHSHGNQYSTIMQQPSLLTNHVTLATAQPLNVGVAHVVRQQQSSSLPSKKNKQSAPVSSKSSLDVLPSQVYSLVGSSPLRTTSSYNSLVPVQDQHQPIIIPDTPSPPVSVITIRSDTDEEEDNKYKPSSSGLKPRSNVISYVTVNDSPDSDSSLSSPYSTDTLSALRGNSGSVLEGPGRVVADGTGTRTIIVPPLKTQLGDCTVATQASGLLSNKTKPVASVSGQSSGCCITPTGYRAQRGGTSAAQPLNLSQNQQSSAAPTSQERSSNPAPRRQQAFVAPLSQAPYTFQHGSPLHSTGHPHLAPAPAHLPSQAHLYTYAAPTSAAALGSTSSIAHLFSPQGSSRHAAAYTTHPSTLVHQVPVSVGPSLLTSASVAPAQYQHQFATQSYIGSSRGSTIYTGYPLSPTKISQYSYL
Sequence of Dual specificity protein kinase CLK3 (Homo sapiens) (P49761 whole entry, looked up): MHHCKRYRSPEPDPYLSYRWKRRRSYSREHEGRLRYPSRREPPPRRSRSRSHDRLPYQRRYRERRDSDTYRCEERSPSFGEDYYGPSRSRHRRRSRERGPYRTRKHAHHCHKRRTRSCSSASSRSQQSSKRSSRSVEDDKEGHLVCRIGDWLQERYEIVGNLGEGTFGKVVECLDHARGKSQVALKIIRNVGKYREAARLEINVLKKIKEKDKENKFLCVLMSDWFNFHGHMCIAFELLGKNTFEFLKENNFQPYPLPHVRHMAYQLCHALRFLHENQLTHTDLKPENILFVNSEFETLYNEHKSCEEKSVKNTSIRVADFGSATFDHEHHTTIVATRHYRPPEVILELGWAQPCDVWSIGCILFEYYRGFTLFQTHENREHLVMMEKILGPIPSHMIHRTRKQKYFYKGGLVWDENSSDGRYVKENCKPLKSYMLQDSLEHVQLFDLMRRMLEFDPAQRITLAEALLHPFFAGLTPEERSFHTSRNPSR
Sequence of Glycogen synthase kinase-3 alpha (Homo sapiens) (P49840 2-483 limits assumed): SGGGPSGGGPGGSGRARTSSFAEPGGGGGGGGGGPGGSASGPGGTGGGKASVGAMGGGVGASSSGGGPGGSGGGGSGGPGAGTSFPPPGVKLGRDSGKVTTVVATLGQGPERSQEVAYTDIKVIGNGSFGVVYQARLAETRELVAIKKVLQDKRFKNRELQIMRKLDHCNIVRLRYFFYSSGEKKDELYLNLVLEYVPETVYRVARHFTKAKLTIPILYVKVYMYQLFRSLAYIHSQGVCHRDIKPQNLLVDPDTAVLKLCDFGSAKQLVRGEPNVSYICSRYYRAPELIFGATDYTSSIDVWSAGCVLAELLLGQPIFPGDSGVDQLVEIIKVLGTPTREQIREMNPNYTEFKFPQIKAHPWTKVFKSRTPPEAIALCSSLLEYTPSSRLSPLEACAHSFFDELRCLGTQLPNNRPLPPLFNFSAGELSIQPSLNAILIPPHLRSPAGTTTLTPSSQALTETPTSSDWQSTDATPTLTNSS
Sequence of Mitogen-activated protein kinase 1 (Homo sapiens) (P28482 whole entry): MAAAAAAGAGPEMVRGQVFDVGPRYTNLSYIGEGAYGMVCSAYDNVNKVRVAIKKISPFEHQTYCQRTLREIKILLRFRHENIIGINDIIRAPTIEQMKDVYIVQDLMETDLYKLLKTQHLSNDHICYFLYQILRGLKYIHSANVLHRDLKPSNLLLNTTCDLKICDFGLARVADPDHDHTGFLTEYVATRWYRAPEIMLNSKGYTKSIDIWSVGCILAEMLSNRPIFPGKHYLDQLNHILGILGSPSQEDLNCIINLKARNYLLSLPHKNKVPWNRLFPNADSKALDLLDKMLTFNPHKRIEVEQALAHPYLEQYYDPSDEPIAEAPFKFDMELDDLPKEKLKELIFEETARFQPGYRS

SMILES	inhibition [1] [%]	inhibition [2] [%]	inhibition [3] [%]	inhibition [4] [%]	inhibition [5] [%]	inhibition [6] [%]	inhibition [7] [%]	inhibition [8] [%]	inhibition [9] [%]	inhibition [10] [%]	inhibition [11] [%]	inhibition [12] [%]	inhibition [13] [%]	inhibition [14] [%]	inhibition [15] [%]	inhibition [16] [%]	inhibition [17] [%]	inhibition [18] [%]	inhibition [19] [%]	inhibition [20] [%]
Fc1ccc(-c2nn3ccccc3c2-c2ccncc2)cc1	0.88	0.99	3.18	0.03	2.03	0.76	1.76	1.02	6.14	1.33	10.7	-1.55	0.97	-0.72	0.37	4.3	25.4	0.83	1.21	1.33
O=C(O[C@H]1CN[C@H](C#Cc2cc3ncnc(Nc4ccc(Cc5ccccc5)cc4)c3s2)C1)N1CCOCC1	0.23	1.9	-0.14	1.3	2.47	2.26	0.33	2.45	3.62	0.78	2.73	-2.13	0.97	0.04	-1.93	-0.66	-0.45	3.25	3.25	2.66
COc1cccc(-c2c[nH]c3c(N/N=C/c4ccncc4)ncnc23)c1	14	16.1	58.5	11.3	50.5	11.7	57.8	78.9	83.5	76.6	83.5	5.99	41.7	10.1	43.2	2.08	8.51	1.55	5.09	1.78
CCOc1ccc2c(-c3ccnc(Nc4cccc(C(F)(F)F)c4)n3)cnn2n1	6.13	-0.46	6.48	1.37	21	1.79	0.78	12.1	46.1	5.68	33.6	21.8	70	10.3	46.2	1.84	1.35	3.23	3.31	2.89
COc1ccc2[nH]c3c4[nH]c5ccc(OC)cc5c4c4c(c3c2c1)C(=O)NC4=O	4.44	10.1	43.1	2.55	26.1	6.81	29	1.75	6.24	3.92	14.7	5.17	20.7	4.28	22.8	4.65	21.7	3.5	5.44	4.93
NS(=O)(=O)c1ccc(N/N=C2\C(=O)Nc3ccc4ncccc4c32)cc1	15	18.6	61.6	13	54.8	6.76	35.7	55.3	80.9	53.5	80.2	19.7	64.7	6.71	40	6.07	33.7	14.9	55.5	6.45
CCN1CCC(CC(=O)Nc2n[nH]c3nnc(-c4cccc(F)c4F)cc23)CC1	2.16	10.4	53.1	7.85	46.9	1.7	5.64	88.8	93.9	85	94.4	-3.8	8.59	0.11	3	2.02	-0.48	4.04	2.72	3.44
COc1cc(N2CCN(C(C)C)CC2)ccc1Nc1nc(Nc2ccc(F)cc2C(N)=O)c2cc[nH]c2n1	13.2	45.2	86.5	49.1	76.6	5.36	36.4	3.88	5.19	2.71	7.27	33.9	73.7	44.8	75.1	65.5	89.1	2.91	15.3	2.87
CS(=O)(=O)CCNCc1ccc(-c2ccc3ncnc(Nc4ccc(OCc5ccccc5)c(C(F)(F)F)c4)c3c2)o1	0.19	2.36	4.91	-2.07	-0.6	3.17	0.91	3.36	3.82	3.13	3.51	-3.76	-0.23	-0.74	-1.78	2.51	0.92	4.58	5.24	3.56
CC(=O)Nc1cccc(C#Cc2cncnc2Nc2ccc(OCc3cccc(F)c3)c(Cl)c2)c1	0.73	-0.41	1.4	0.85	-0.33	3.61	1.41	2.72	5.35	1.98	4.53	-1.76	-0.76	1.24	4.47	2.12	3.22	2.93	3.14	2.14
CN(C)CCOc1ccc(-c2nc(-c3ccncc3)c(-c3ccc4c(c3)CC/C4=N\O)[nH]2)cc1	3.66	4.17	8.33	2.86	5.07	2.04	4.1	5.08	9.93	4.7	9.68	6	17.8	3.76	8.61	-0.13	6.51	3.96	2.88	1.97
Cc1cccc(Nc2ncc(-c3ccccc3)o2)c1	0.79	1.29	4.26	0.51	2.16	3.21	5.94	4.32	12.3	3.23	12	-1.62	9.25	1.22	8.11	5.28	7.95	3.91	5.08	5.66
Cc1ccc(O)cc1Nc1ccnc2cc(-c3ccccn3)ccc12	2.88	2.56	4.96	0.53	1.85	3.35	5.79	2.73	6.51	1.23	5.65	1.24	5.57	1.19	0.77	2.32	11.5	-0.57	4.7	1.59
Nc1ncc(-c2cccc(S(N)(=O)=O)c2)c2scc(-c3ccc(F)c(Cl)c3)c12	0.34	2.01	3.66	-0.65	0.74	3.42	2.46	3.06	4.87	2.78	3.65	0.64	3.02	1.4	4.49	2.92	20.5	6.27	7.98	3.4
CCn1c(-c2nonc2N)nc2c(C#CC(C)(C)O)nc(OC[C@H](N)c3ccccc3)cc21	0.92	1.72	2.24	0.98	2.57	3.62	4.79	36.8	73.6	30	71.2	-1.18	12.3	3.08	6.13	7.43	9.81	2.37	5.04	3.72
CS(=O)(=O)CCNCc1coc(-c2ccc3ncnc(Nc4ccc(OCc5ccccc5)cc4)c3c2)c1	0.66	1.48	2.33	-0.25	1.83	3.02	4.76	2.99	4.78	2.21	6.33	-1.59	2.97	0.96	8.92	1.82	2.72	2.46	3.11	3.44
CN1CCC(n2cnc(-c3ccc(F)cc3)c2-c2ccnc(Nc3ccccc3)n2)CC1	0.59	1.28	2.82	0.22	0.48	1.36	3.27	3.08	12.7	4.95	34.3	2.6	0.41	0.08	7.29	28	74.7	2.4	5.02	3.96
COc1ccc(CNC(=O)c2ccc(-c3cc(-c4nnc(C)o4)ccc3C)cc2)cc1	2.16	1.08	1.05	1.53	2.22	0.27	1.42	5.61	17.9	5.31	13.6	5.43	5.55	7.2	9.71	-0.3	2.51	4.56	-9.41	1.8
COc1ccc(-c2cc3c(N)ncnc3o2)cc1	11.4	4.26	22.7	5.2	12	0.06	18.5	5.87	7.92	5.53	8	0	5.4	2.36	16.5	-0.62	-0.18	1	0.69	-1.53
c1cc(-c2cnn3nc(N4CCOCC4)ccc23)nc(NC2CC2)n1	8.62	7.48	40.4	6.08	35.8	5.57	32.8	4.47	26.4	2.95	18.2	3.36	29	4.39	20.6	5.03	26.1	1.45	7.25	4.13
O=S(=O)(CCNCc1ccc(-c2ccc3ncnc(Nc4ccc(OCc5cccc(F)c5)c(Cl)c4)c3c2)o1)c1ccccc1	-0.68	3.49	5.29	-0.71	0.19	3.86	2.88	3.49	4.1	2.66	2.57	0.47	4.11	3.74	5.4	5.87	5.2	7.56	8.99	6.61
c1ccc(-c2nc3n(c2-c2ccc4c(c2)OCO4)CCC3)nc1	1.02	1.52	6.32	1.24	5.19	1.61	1.95	1.93	5.52	2.03	6.89	0.04	0.44	-0.4	-0.33	1.36	1.96	-0.55	0.62	0.29
Clc1ccc(-c2nn3ncccc3c2-c2ccnc(Nc3ccccc3)n2)cc1	2.2	2.68	5.74	1.65	3.34	1.34	0.66	1.79	12.2	2.61	26.2	1.35	3.25	0.5	2.83	16.6	73.4	-0.11	1.18	-0.01
c1ccc(COc2ccc(Nc3ncnc4ccc(-c5ccco5)cc34)cc2)cc1	-0.29	-1.32	3.87	-0.39	0.34	0.31	-1.53	1.11	1.51	0.28	2.25	-3.03	-3.68	0.31	1.89	1.39	1.07	2.65	-3.36	0.95
